Measured values: PubChem BioAssay (NCI)
The panel holds about 79,000 compounds, 15% with a hit somewhere; the sample as a whole holds those more often. Values without a mark were called inactive. Activity calls are given as the source filed them. No stated cut-off is given here; in the data, active means growth inhibition above about 70%; inactive means the rest.

Experiment: NCI Yeast Anticancer Drug Screen. Data for the bub3 strain (AID 167)
Conditions: S. cerevisiae bub3 mutant strain, at 5.0 µM (retest, dose inferred, filed as 0.5), active compounds read high
Procedure, shortened: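 Screening used yeast with an engineered genetic alteration affecting cell cycle control. Compound-exposed cultures were compared with vehicle cultures, and reduced growth was taken as inhibition.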

| SMILES | growth inhibition |
| --- | --- |
| Cc1cccc2c(C(O)CBr)cc(-c3ccc(Cl)cc3)nc12 (stereo not given) | -1% |
| CN(C)C[C@H]1CC[C@@H](CN(C)C)C1=O | 9% |
| CC1=C(SCCO)C(=O)c2ccccc2C1=O | -19% |
| COC(=O)CCNc1c2ccccc2nc2cccc([N+](=O)[O-])c12 | 10% |
| CC(/C=C/c1ccc2c(c1)OCO2)[N+](=O)[O-] (stereo not given) | 46% |
| COC(=O)C1=C(C)NC(C)=C(C(=O)OCCCN2CCC(c3ccccc3)(c3ccccc3)CC2)C1c1cccc([N+](=O)[O-])c1 (stereo not given) | 42% |
| CCOC(=O)c1cnc2c(C(F)(F)F)cccc2c1N=[N+]=[N-] | -3% |
| O=[N+]([O-])c1cc2no[n+]([O-])c2cc1N1CCCCC1 | -2% |
| COC(=O)c1ccc(NCC2=CC(=O)C=CC2=O)cc1O | 66% |
| CCCCCCCCNC(=O)C1=C(C)NC(C)=C(C(=O)NCCCCCCCC)C1 | 35% |
| S=C(Nc1ccc(Cl)c(Cl)c1)SCc1ccc2c(c1)OCO2 | 76% (active) |
| O=S(=O)(CCCl)c1ccccc1Cl | -59% |
| Nc1ccccc1CC(O)C(=O)O (stereo not given) | -17% |
| CN(C)c1ccc(Sc2ccc3nc(N)nc(N)c3c2)cc1 | 27% |
| CC(C)C1=CCC2C(=C1)CCC1C(C)(C(=O)O)CCCC21C (stereo not given) (tested in a mixture with another compound) | 29% |
| Cc1ccc(S(=O)(=O)Oc2cc(Cl)c(Cl)cc2Cl)cc1 | 4% |
| CSC(=S)Nc1cc(C)ccn1 | 8% |
| CC(C)c1cc(C(C)C)c(O)c(C([O-])[O-])c1.CC(C)c1cc(C(C)C)c(O)c(C([O-])[O-])c1.CC(C)c1cc(C(C)C)c(O)c(C([OH2+])[OH2+])c1.CC(C)c1cc(C(C)C)c(O)c(C([OH2+])[OH2+])c1.[Cu+2].[Cu+2].[OH3+].[OH3+] | 4% |
| Cc1cc(I)ccc1N | 27% |
| CC(Br)C(=O)c1ccc2cc(Br)c3ccccc3c2c1 (stereo not given) | -10% |

| SMILES | growth inhibition |
| --- | --- |
| O=C(Nc1ccccc1)OCCc1ccc(Cl)c(Cl)c1 | 6% |
| O=Cc1cccc2ccc3ccccc3c12 | -54% |
| O=[N+]([O-])CC(SCc1ccccc1)c1ccc2c(c1)OCO2 (stereo not given) | 89% (active) |
| CC1(Cl)CC(O)C2(CC1Br)C1(C)OC1C1OC1(Br)C2(C)C (stereo not given) | 29% |
| Cc1cc(O)cc(O)c1N=Nc1ccc([N+](=O)[O-])cc1 | 16% |
| CCCCCCCCCCCCCC[N+](C)(CC(=O)[O-])Cc1ccccc1 (stereo not given) | 2% |
| CC1=NN(c2cccc(Cl)c2)C(=O)C1 | 27% |
| CC(=O)OCc1ccc(O)c(C=O)c1 | 25% |
| Cc1ccc2ccc3cccc4ccc1c2c34 | 2% |
| Cc1nc(-[n+]2nc(-c3ccncc3)nn2-c2ccccc2)sc1C | -45% |
| C(CCSC1=NCCN1)CSC1=NCCN1 (tested in a mixture with another compound) | 5% |
| CCCCCCCCCCC(=O)Cl | 16% |
| COC1C=COC2(C)Oc3c(C)c(O)c4c(c3C2=O)/C(=N/C2CCC(O)OC2C)C=C(NC(=O)/C(C)=C\C(=O)C2CC2C(O)C(C)C(O)C(C)C(OC(C)=O)C1C)C4=O (stereo not given) | -19% |
| S=c1[nH]nc(Nc2ccc(Cl)cc2)s1 | -67% |
| O=C1CSC(/C=C/c2ccccc2)N1c1ccc(-c2ccc(-n3c(-c4ccccc4)nc4ccccc4c3=O)cc2)cc1 (stereo not given) | -6% |
| O=C1C=CC(=O)N1c1ccc2c(c1)Cc1cc(NC(=O)C(F)(F)F)ccc1-2 | 57% |
| Brc1ccc(-c2cc3c(cc2C2SCCS2)OCO3)cc1 | 5% |
| Oc1ccc2ccccc2c1C(c1ccc(Cl)cc1)c1c(O)ccc2ccccc12 | 29% |
| C[CH2][Sn]([CH2]C)([O]C(=O)C(OC(C)=O)c1ccccc1)[O]C(=O)C(OC(C)=O)c1ccccc1 (stereo not given) | -13% |
| Cc1ccc2ccc(O)cc2c1 | 4% |

Same assay, conditions: S. cerevisiae bub3 mutant strain, at 11.0 µM, active compounds read high

| SMILES | growth inhibition |
| --- | --- |
| Cc1cccc2c(C(O)CBr)cc(-c3ccc(Cl)cc3)nc12 (stereo not given) | 98% (active) |
| CN(C)C[C@H]1CC[C@@H](CN(C)C)C1=O | 19% |
| CC1=C(SCCO)C(=O)c2ccccc2C1=O | 5% |
| COC(=O)CCNc1c2ccccc2nc2cccc([N+](=O)[O-])c12 | 66% |
| CC(/C=C/c1ccc2c(c1)OCO2)[N+](=O)[O-] (stereo not given) | 99% (active) |
| COC(=O)C1=C(C)NC(C)=C(C(=O)OCCCN2CCC(c3ccccc3)(c3ccccc3)CC2)C1c1cccc([N+](=O)[O-])c1 (stereo not given) | 83% (active) |
| CCOC(=O)c1cnc2c(C(F)(F)F)cccc2c1N=[N+]=[N-] | -4% |
| O=[N+]([O-])c1cc2no[n+]([O-])c2cc1N1CCCCC1 | 71% (active) |
| COC(=O)c1ccc(NCC2=CC(=O)C=CC2=O)cc1O | 20% |
| CCCCCCCCNC(=O)C1=C(C)NC(C)=C(C(=O)NCCCCCCCC)C1 | 0% |
| S=C(Nc1ccc(Cl)c(Cl)c1)SCc1ccc2c(c1)OCO2 | 99% (active) |
| O=S(=O)(CCCl)c1ccccc1Cl | 38% |
| Nc1ccccc1CC(O)C(=O)O (stereo not given) | 9% |
| CN(C)c1ccc(Sc2ccc3nc(N)nc(N)c3c2)cc1 | -20% |
| CC(C)C1=CCC2C(=C1)CCC1C(C)(C(=O)O)CCCC21C (stereo not given) (tested in a mixture with another compound) | 0% |
| Cc1ccc(S(=O)(=O)Oc2cc(Cl)c(Cl)cc2Cl)cc1 | 3% |
| CSC(=S)Nc1cc(C)ccn1 | 41% |
| CC(C)c1cc(C(C)C)c(O)c(C([O-])[O-])c1.CC(C)c1cc(C(C)C)c(O)c(C([O-])[O-])c1.CC(C)c1cc(C(C)C)c(O)c(C([OH2+])[OH2+])c1.CC(C)c1cc(C(C)C)c(O)c(C([OH2+])[OH2+])c1.[Cu+2].[Cu+2].[OH3+].[OH3+] | 19% |
| Cc1cc(I)ccc1N | 11% |
| CC(Br)C(=O)c1ccc2cc(Br)c3ccccc3c2c1 (stereo not given) | 3% |

| SMILES | growth inhibition |
| --- | --- |
| O=C(Nc1ccccc1)OCCc1ccc(Cl)c(Cl)c1 | 37% |
| O=Cc1cccc2ccc3ccccc3c12 | -3% |
| O=[N+]([O-])CC(SCc1ccccc1)c1ccc2c(c1)OCO2 (stereo not given) | 91% (active) |
| CC1(Cl)CC(O)C2(CC1Br)C1(C)OC1C1OC1(Br)C2(C)C (stereo not given) | 1% |
| Cc1cc(O)cc(O)c1N=Nc1ccc([N+](=O)[O-])cc1 | 43% |
| CCCCCCCCCCCCCC[N+](C)(CC(=O)[O-])Cc1ccccc1 (stereo not given) | 99% (active) |
| CC1=NN(c2cccc(Cl)c2)C(=O)C1 | -32% |
| CC(=O)OCc1ccc(O)c(C=O)c1 | -7% |
| Cc1ccc2ccc3cccc4ccc1c2c34 | 2% |
| Cc1nc(-[n+]2nc(-c3ccncc3)nn2-c2ccccc2)sc1C | -5% |
| C(CCSC1=NCCN1)CSC1=NCCN1 (tested in a mixture with another compound) | 94% (active) |
| CCCCCCCCCCC(=O)Cl | -34% |
| COC1C=COC2(C)Oc3c(C)c(O)c4c(c3C2=O)/C(=N/C2CCC(O)OC2C)C=C(NC(=O)/C(C)=C\C(=O)C2CC2C(O)C(C)C(O)C(C)C(OC(C)=O)C1C)C4=O (stereo not given) | -2% |
| S=c1[nH]nc(Nc2ccc(Cl)cc2)s1 | -7% |
| O=C1CSC(/C=C/c2ccccc2)N1c1ccc(-c2ccc(-n3c(-c4ccccc4)nc4ccccc4c3=O)cc2)cc1 (stereo not given) | 22% |
| O=C1C=CC(=O)N1c1ccc2c(c1)Cc1cc(NC(=O)C(F)(F)F)ccc1-2 | 7% |
| Brc1ccc(-c2cc3c(cc2C2SCCS2)OCO3)cc1 | -15% |
| Oc1ccc2ccccc2c1C(c1ccc(Cl)cc1)c1c(O)ccc2ccccc12 | -1% |
| C[CH2][Sn]([CH2]C)([O]C(=O)C(OC(C)=O)c1ccccc1)[O]C(=O)C(OC(C)=O)c1ccccc1 (stereo not given) | 12% |
| Cc1ccc2ccc(O)cc2c1 | 14% |
